Measured values reported in PubChem BioAssay (NCI).
The panel holds about 83,000 compounds, 20% with a hit somewhere; the sample as a whole holds those more often.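 Cells were grown in 96-well plates and exposed to the test compound at a single concentration for 48 hours; results are reported as percent growth, with values below 10 considered active.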 Values without a mark were called inactive. The source made the active and inactive calls.

How the values were obtained:
Experiment in all cases: NCI-60 one-dose screen, 48 h (100 = growth as untreated, 0 = no growth, -100 = all killed)
Details in all cases: 10 µM
EKVX NSCLC = system: EKVX NSCLC
SN12C renal = system: SN12C renal
UO-31 renal = system: UO-31 renal
TK-10 renal = system: TK-10 renal
ACHN renal = system: ACHN renal
CAKI-1 renal = system: CAKI-1 renal
A498 renal = system: A498 renal
CCRF-CEM leukemia = system: CCRF-CEM leukemia
MOLT-4 leukemia = system: MOLT-4 leukemia
SR leukemia = system: SR leukemia

SMILES	growth (EKVX NSCLC) [%]	growth (SN12C renal)	growth (UO-31 renal)	growth (TK-10 renal)	growth (ACHN renal)	growth (CAKI-1 renal)	growth (A498 renal)	growth (CCRF-CEM leukemia)	growth (MOLT-4 leukemia)	growth (SR leukemia)
COc1ccc2c(c1)sc1nc(-c3ccccc3)c(-c3cccnc3)n12	83	98.2%	95.2%	116%	97.7%	81.2%	58.4%	93.1%	86.6%	86.6%
COc1ccc(N=C2C(=Nc3ccc(OC)cc3)N(c3ccc(N(C)C)cc3)C(=S)N2c2ccc(OC)cc2)cc1	90.1	106%	16.3%	95.1%	81.6%	53.3%	71.1%	52%	10.8%	46.3%
COc1ccc2c(c1)C(=O)c1c-2c(OCCN(C)C)nc2cc(OC)c(OC)cc12	93.9	51.9%	46.8%	64.2%	38.3%	81%	102%	28.2%	11.6%	1.83% (active)
COc1ccc(NC(=O)CSc2nc3ccccc3c(=O)n2CCc2ccccc2)cc1	75.2	79%	90.2%	109%	93.4%	87.5%	101%			
CCCCCCCCN(CCCCCCCC)CCCCCCCCCN1CCCc2cc(OC)ccc21	81.5	82.7%	80.4%	117%	96.5%	99.3%	96%	85.8%	85.8%	77.5%
O=C1OCC2=C1C(c1cccc(Br)c1)c1cc3c(cc1N2CCO)CCC3 (configuration not stated)	47.7	21.2%	33.9%	62.6%	20.9%	20.8%	-11.2% (active)	8.55% (active)	14.1%	28.5%
Cc1nc2oc3ccccc3c(=O)c2cc1C(=O)NCc1ccccc1	69.3	99%	63.3%	87.6%	63.3%	52%	92.5%	76.9%	66.7%	69.7%
N#Cc1c(C#N)c(SSc2c(C#N)c(C#N)c(N)n2-c2ccccc2)n(-c2ccccc2)c1N	107	99.3%	81.2%	107%	101%	118%	92.1%	126%	106%	106%
CCCCCC(=O)c1ccc(OCCCN2CCN(C(=O)OCC)CC2)cc1	83.4	94.8%	77.4%	101%	96.1%	95.2%	95.5%	21.1%	78.6%	84.4%
COc1ccc(N2C(=O)C3c4[nH]c5ccc(OCc6ccccc6)cc5c4C4CCC(C(C)C)CC4C3C2=O)cc1 (configuration not stated)	115	103%	91.7%	116%	3.44% (active)	94%	105%	71.9%	30.8%	64.6%
COc1cccc(C2C3=C(COC3=O)N(CCO)c3cc(OC)ccc32)c1 (configuration not stated)	40.5	27%	50.4%	51.8%	31.9%	36.7%	-6.88% (active)	15%	19%	22.3%
COc1ccc(-c2nc3ncccn3c2-c2nnc(-c3ccsc3C)o2)cc1	94.5	87.7%	73.8%	96.7%	72.3%	82.9%	99.4%	90.1%	97%	83.4%
CCN(CC)CCC(CNc1c(C)cnc2cc(Cl)ccc12)c1ccc(Cl)cc1 (configuration not stated)	70.8	56.7%	41.8%	89.6%	44.8%	60.1%	19.8%	42%	39.5%	-10.8% (active)
CCN(CC)CCN1CC(=O)Nc2cc(Cl)ccc21	101	103%	82%	114%	104%	90.7%	87.6%	101%	105%	114%
Cc1occc1-c1nnc(SCC(=O)c2ccc(NC(=O)CC(C)C)cc2)o1	103	107%	93.7%	123%	109%	84.1%	118%	93.4%	100%	7.85% (active)
COc1ccc(C2=NN(C(=O)c3ccc(S(C)(=O)=O)cc3)C(c3ccc(OC)c(OC)c3)C2)c(OC)c1 (configuration not stated)	98.7	100%	74.9%	116%	102%	93.1%	98.5%	103%	92.2%	97.2%
CCN1CCC(CCOC)(CN2c3ccccc3Sc3ccc(Cl)cc32)C1 (configuration not stated)	56.7	59.7%	8.09% (active)	64.1%	47.2%	46.6%	56.6%	30.5%	22.5%	40.4%
CCCCCCCCCCCCCCCCCCOCC(COCCOCC[N+]1(CCCCCC(=O)[O-])CCCC1)Oc1ncccn1 (configuration not stated)	63.4	46.6%	98.7%	7.83% (active)	69.2%	93.5%	73.7%	32.3%	32.5%	29.9%
CCCCCCCCCCCC[n+]1ccc(C(N)=O)cc1	22.2	12.3%	64.4%	-28% (active)	87.5%	41.1%	78.9%	13%	13.6%	14.5%
Nc1ncnc2[nH]c(=O)[nH]c12	83.2	90.9%	105%	99.3%	98.9%	6.82% (active)	128%	125%	138%	26.1%
N=C1c2nc3n(c2C(=O)c2nc4n(c21)CCCC4)CCCC3	95.6	-86.1% (active)	46.9%	128%	69.4%	88.8%	52.1%	92.9%	85.4%	69.5%
COc1ccc(NC(=O)Cc2nc3nc4sc(C)c(C)c4c(=O)n3[nH]2)cc1	93.1	106%	83.1%	115%	107%	98%	122%	90.4%	99.4%	99.1%
COc1ccc2c(c1)C(=O)c1c-2c(OCCN2CCCCC2)nc2ccc(OC)cc12	39.6	20%	-6.08% (active)	41.1%	9.5% (active)	-11.5% (active)	53.7%	14.3%	8.36% (active)	2.46% (active)
COC(=O)c1c(-c2ccccc2)csc1NC(=O)c1c(-c2ccccc2)noc1C	58.7	44.8%	26%	55.9%	31.5%	6.32% (active)	67.8%	35%	15.9%	-17.2% (active)
COc1cc(-c2cc(C(=O)N3CCN(C(=O)c4ccccc4NCc4ccco4)CC3)nc3cc(-c4ccccc4)nn23)cc(OC)c1OC	49	44.4%	6.15% (active)	35.8%	53.6%	12%	-0.0574% (active)	19.3%	37.8%	-2.88% (active)
COC(=O)[C@@H]1[C@H](O)[C@H](C)[C@H](O)[C@@](C)(O)/C=C\C=C(C)C(=O)Nc2c(C)c(OC(C)=O)c3c(c2O)C(=O)C(C)=C2OCOC(=C23)C(C)=C[C@@](C)(O)[C@H](O)[C@@H](C)[C@H]1OC(C)=O	108	108%	88.7%	126%	110%	100%	120%	111%	95.6%	92.1%
CN(C)CCN1C(=O)c2cccc3c(-c4ccc5ncn(C6CCCCC6)c5c4)ccc(c23)C1=O	29.8	19.3%	2.42% (active)	26.7%	13.8%	25%	4.69% (active)	15.4%	-18.7% (active)	3.59% (active)
